Bioassay records: PubChem, National Center for Advancing Translational Sciences (NCATS)
AMA1 RON2 block: qHTS for Inhibitors of AMA1-RON; Towards Development of Antimalarial Drug Lead: Primary Screen. AlphaScreen AMA1-biotinylated RON2 peptide binding. Potency, µM (doses to about 58.2 µM), actives largely listed as inhibitors. hit rate 0.2% among 360,000. Plasmodium falciparum AMA1 (3D7) - RON2 peptide interaction. AID 720542, 2013; also: nearly all actives have a fitted effect of over 45% in size
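AMA1 (3D7) with his tag at 25 nM final met compounds first, then biotinylated RON2 peptide at 25 nM; detection used donor plus acceptor beads, 10 µg/mL apiece, read by AlphaScreen after 30 min at room temperature.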
Pf growth 48h: Primary qHTS for delayed death inhibitors of the malarial parasite plastid, 48 hour incubation | AID 504832, 2011 | hit rate 5.9% among 310,000 | Potency, µM (top dose mostly 28.7 µM), actives largely listed as inhibitors | P. falciparum luciferase growth in erythrocytes, 48 h
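Cell-based growth assay: transgenic P. falciparum expressing firefly luciferase, cultured in red cells within RPMI 1640 containing 0.5% w/v Albumax, 24 mM bicarbonate and gentamycin. A drop in luciferase activity indicates inhibition.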
Pf growth 96h: Primary qHTS for delayed death inhibitors of the malarial parasite plastid, 96 hour incubation. P. falciparum luciferase reporter growth, 96 h. Potency, µM (titrated, usually from 28.7 µM), usual class: inhibitors. hit rate 6.9% among 320,000. AID 504834, 2011
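96 h incubation, 37 C, 5% CO2, of luciferase-reporter P. falciparum-infected RBCs (2% hematocrit, 0.05% parasitemia final) with test compounds; endpoint luminescence.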
HCV inh: qHTS Assay for Inhibitors of Hepatitis C Virus (HCV) | Huh7.5.1 HCVcc-Cre infection, luciferase reporter, 44 h | Potency, µM (highest dose often 41.8 µM), usual class: inhibitors | hit rate 3.4% among 340,000 | AID 651820, 2012
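Antiviral activity was scored by luciferase reporter output from cells infected with HCVcc-Cre (~0.5 moi) in presence of compound, 44 h infection period, cells seeded 1,000/well 4 h prior.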
Large screens that a line does not name were inactive. This is a sample that favours compounds with a hit; in the whole collection about 11% have one here. Calls follow the shape of the dose curve; as a rule, active = well fitted curve in the direction sought with a large enough effect; inconclusive = small, poorly fitted or top-dose-only effect, or another doubt; inactive = no such curve, though single readings can be large; an effect the other way counts as inactive or inconclusive.

CCCCn1c(N)c(N(CCC(C)C)C(=O)c2ccc(C)c(S(=O)(=O)N3CCOCC3)c2)c(=O)[nH]c1=O	none
CCOC(=O)N1CCN(C(=O)CSc2nc3c(c(=O)n2-c2ccccc2OC)SCC3)CC1	Pf growth 48h inconclusive, Pf growth 96h 1.3µM
COc1cccc(-c2ccc(NC(=O)C3CCCN(Cc4cnc(C)n4C)C3)cc2)c1 (stereo unspecified)	Pf growth 48h inconclusive, HCV inh inconclusive
CC12CC[C@H]3[C@@H](CCC4(O)C[C@H](O)CCC34/C=N/NC(=O)Cc3ccccc3)C1(O)CCC2C1=CC(=O)OC1 (stereo partly specified)	Pf growth 48h inconclusive
Cc1ccc(NC(=S)Nc2ccc(OC(F)F)c(Cl)c2)cc1Cl	Pf growth 48h inconclusive, Pf growth 96h inconclusive, HCV inh inconclusive
COc1cc(C(=O)NN2C(=O)NC3(CCC(C)CC3)C2=O)ccc1OC(F)F (stereo unspecified)	none (no result: Pf growth 48h, Pf growth 96h)
O=C(CN1CCCCC1)NC(=O)NC1CCCC1	none
COc1ccc(N2C(=O)NC(NC(=O)c3ccncc3)(C(F)(F)F)C2=O)cc1 (stereo unspecified)	none
O=C(CSc1nccn1Cc1ccco1)Nc1ccccc1	none (no result: HCV inh)
Cc1ccccc1NC(=O)COc1ccc(Br)cc1C	Pf growth 96h inconclusive
CCOC(=O)C1CCCN(C(=O)c2cnn3c(C(F)(F)F)cc(-c4ccccc4)nc23)C1 (stereo unspecified)	Pf growth 48h 9.28µM (no result: Pf growth 96h)
Cc1ccc(N=Nc2ccc(O)c3ncccc23)cc1	Pf growth 48h 0.47µM, Pf growth 96h inconclusive, HCV inh inconclusive
O=C(CCN=C1NS(=O)(=O)c2ccccc21)OCc1cccc(Cl)c1	none
Cc1ccc(NC(=O)N2CCN(Cc3ccc4c(c3)OCO4)CC2)cc1	Pf growth 96h 13.1µM (no result: Pf growth 48h, HCV inh)
CCn1cc(C2=NC(CC(C)C)CO2)c2ccccc21 (stereo unspecified)	HCV inh 10µM
COc1ccc(C(=O)C[C@@H]2OC[C@H](C(C)C)N2S(=O)(=O)c2ccc(C)cc2)cc1OC	none (no result: Pf growth 48h, Pf growth 96h, HCV inh)
COc1ccccc1Nc1nc(-c2sc(NC(=O)c3cccc(Cl)c3)nc2C)cs1	Pf growth 48h inconclusive, Pf growth 96h 9.3µM (no result: AMA1 RON2 block, HCV inh)
O=C(c1ccc2c(=O)n3c(nc2c1)CCC3)N1CCN(S(=O)(=O)c2ccccc2Br)CC1	none (no result: Pf growth 48h, Pf growth 96h)
COc1cc(C2C(C#N)=C(N)N(c3sc4c(c3C#N)CCCC4)C3=C2C(=O)CC(C)(C)C3)cc(OC)c1OC (stereo unspecified)	Pf growth 48h inconclusive, Pf growth 96h 11.7µM
CSCCC(C(=O)Nc1c(C)cccc1C)n1c(COc2ccc(C)cc2)nc2ccccc21 (stereo unspecified)	none (no result: Pf growth 48h, Pf growth 96h, HCV inh)
Cc1ccc(S(=O)(=O)c2c(N)n(NC(=O)c3ccco3)c3nc4ccccc4nc23)cc1	Pf growth 48h inconclusive, Pf growth 96h inconclusive
O=C(c1ccc(CN2CCc3ccccc3C2)cc1)N1CCN(c2ccccc2)CC1	none
CN(C)CC/C=C1/c2cc(F)ccc2CSc2ccc(F)cc21	Pf growth 48h inconclusive, Pf growth 96h inconclusive, HCV inh inconclusive
CCCCCCCCCC(=O)O[C@H]1CC[C@H]2[C@@H]3CCC4=CC(=O)CC[C@@H]4[C@H]3CC[C@]12C	none (no result: AMA1 RON2 block, HCV inh)
Cc1ccc(S(=O)(=O)N2CCN(S(=O)(=O)N3CCCCC3)CC2)c(C)c1	HCV inh inconclusive
Cc1oc(-c2cc(F)ccc2F)nc1CN(C)Cc1ccc2nccnc2c1	Pf growth 48h inconclusive, Pf growth 96h 2.94µM, HCV inh inconclusive
CC(=O)c1ccc2c(c1)N(CCCN1CCC(CCO)CC1)c1ccccc1S2	Pf growth 48h 8.1µM, Pf growth 96h inconclusive, HCV inh 3.2µM
CN1CCN(c2nc3c(c(=O)n(C)c(=O)n3C)n2Cc2ccc(Cl)cc2)CC1	Pf growth 96h 0.12µM
Cc1c(NC(=O)C(C)C)cccc1-c1nc2ncccc2o1	Pf growth 96h 9.28µM
CN(C)CC/C=C1\c2ccc(F)cc2Sc2cc(F)c(Cl)cc21	HCV inh 12.6µM (no result: Pf growth 48h, Pf growth 96h)
CC(C)NC(=O)c1ccc(CN2CCc3ccccc3C2)cc1	Pf growth 96h inconclusive
Oc1cccc(/C=N/N=C/c2cccc(O)c2O)c1O	Pf growth 48h 13µM, Pf growth 96h inconclusive
CC(C)(C)c1ccc(NC(=O)c2c(F)cccc2Cl)cc1	Pf growth 48h inconclusive, Pf growth 96h 9.28µM, HCV inh inconclusive
CC(=O)O[C@]1(C(C)=O)CC[C@H]2[C@@H]3C=CC4=CC(=O)C=C[C@]4(C)[C@H]3CC[C@@]21C	Pf growth 48h 12µM, Pf growth 96h 4.7µM
CC1(OC(=O)C2CCCC2)C(=O)C=C2C=C(c3ccsc3)N(CC3CC3)C=C2C1=O (stereo unspecified)	Pf growth 48h inconclusive, Pf growth 96h inconclusive
CC[n+]1c(/C=C/Nc2ccccc2)sc2ccccc21	Pf growth 48h inconclusive
COc1cc(NC(=O)c2ccco2)c(OC)cc1NC(=O)CCC(=O)Nc1cccc(C)c1C	Pf growth 96h 5.22µM, HCV inh inconclusive
CSc1ccc(CN2CCN(C(=O)Cc3ccccc3)CC2)cc1	AMA1 RON2 block inconclusive (no result: Pf growth 48h, Pf growth 96h)
CC1([N+](=O)[O-])COC2(OC1)C(=O)Nc1ccccc12 (stereo unspecified)	none
O=C1NC[C@H](Cc2ccc(O)cc2)N(C[C@H]2CCCN2C[C@H](Cc2ccc(O)cc2)N2C[C@H](Cc3ccc(O)cc3)N(CCc3ccccc3)C(=O)C2=O)C1=O	AMA1 RON2 block 32µM (no result: Pf growth 48h, Pf growth 96h, HCV inh)
CC(C)(C)c1cc2nc3c(c(=O)n2[nH]1)CN(Cc1ccccc1)C3=O	none
COCc1cc(C)nc2sc(C(=O)Nc3ccc(C(=O)OC)cc3)c(N)c12	none
Oc1ccc(-c2nc3ncccn3c2Nc2ccc3c(c2)OCO3)cc1	Pf growth 48h inconclusive
CCC(CC)C(=O)Nc1c2c(nn1-c1ccc(OC)cc1)CS(=O)C2 (stereo unspecified)	Pf growth 96h 0.0329µM (no result: Pf growth 48h)
CN(C)CCCN1c2ccccc2C(C)(C)c2ccccc21	Pf growth 48h inconclusive, Pf growth 96h 17µM (no result: AMA1 RON2 block, HCV inh)
CCN(c1ccccc1)S(=O)(=O)c1ccc(Cl)c(C(=O)NCc2ccco2)c1	none
C=CCc1cc(/C=C2/NC(=O)N(CC(=O)OC)C2=O)cc(OC)c1O	Pf growth 48h inconclusive, Pf growth 96h inconclusive, HCV inh inconclusive
COc1ccc(S(=O)(=O)N2CCCCC2)cc1NC(=O)Cc1ccsc1	Pf growth 48h inconclusive, Pf growth 96h 13µM
Cc1nnc(NC(=O)c2ccc(Br)o2)s1	Pf growth 96h inconclusive
CCN(CC)CCn1c(=S)[nH]c2cc3c(cc2c1=O)OCO3	Pf growth 96h 10µM
CCN(CC)CCC(c1cc(OC)c(OC)c(OC)c1)c1c(OC)cc(OC)c2ccc(=O)oc12 (stereo unspecified)	Pf growth 48h inconclusive, Pf growth 96h inconclusive
CCN(CC)C(=O)Cn1cc(/C=C(\C#N)C(=O)N2CCN(c3ccccc3)CC2)c2ccccc21	Pf growth 48h inconclusive, Pf growth 96h 10µM, HCV inh inconclusive
